Target: E3 ubiquitin-protein ligase XIAP (Homo sapiens) (UniProt P98170)
Test: small molecules binding XIAP protein – biophysical, small-molecule microarray, fluorescence 635 nm, primary screen (AID 1181);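 further: score merges 667 nm emission and signal to noise over triplicate slides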
Conditions: higher = more signal

Sequence of E3 ubiquitin-protein ligase XIAP (Homo sapiens) (P98170 whole entry, looked up): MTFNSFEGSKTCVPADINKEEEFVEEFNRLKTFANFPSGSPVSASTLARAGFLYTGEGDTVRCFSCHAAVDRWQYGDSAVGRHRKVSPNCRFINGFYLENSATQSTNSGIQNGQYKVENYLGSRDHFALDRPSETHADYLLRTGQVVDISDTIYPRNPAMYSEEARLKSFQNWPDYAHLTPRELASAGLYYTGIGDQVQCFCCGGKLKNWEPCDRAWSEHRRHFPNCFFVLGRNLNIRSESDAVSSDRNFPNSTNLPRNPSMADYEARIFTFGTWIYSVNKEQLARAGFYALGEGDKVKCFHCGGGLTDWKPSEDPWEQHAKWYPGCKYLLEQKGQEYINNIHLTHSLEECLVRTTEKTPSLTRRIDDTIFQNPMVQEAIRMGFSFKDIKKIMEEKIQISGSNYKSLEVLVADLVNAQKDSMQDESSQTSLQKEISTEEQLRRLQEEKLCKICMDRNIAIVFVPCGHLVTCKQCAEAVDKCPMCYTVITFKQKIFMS

SMILES	composite z-score
C[C@H]1Cc2c(-c3ccccc3)nc3c(c2CO1)CN(CCOc1ccccc1)CC3	-0.0599
COCCCNC(=O)[C@@]1(CCS(=O)(=O)c2ccccc2)N=C(c2ccc(OCCCO)cc2)O[C@H]1c1ccccc1	0.14
O=C1CCCC2OC12C(O)CCc1ccccc1 (centres undefined)	-0.0238
COC(=O)CC=C[C@H](C)[C@@H](OCc1ccccc1Br)C(C)C	0.157
CO[C@H]1COC(=O)[C@@H]2CCCN2C(=O)[C@@H](C)COC(=O)CC=C[C@@H]1C	0.285
CC(C)=CCCC(C)=CCON=C1[C@H]2CCn3c(=O)n(C)c(=O)n3[C@H]2[C@H](O)[C@@H]2O[C@H]12	0.153
CN1C(=O)C2C=CC(C(O)C(c3ccccc3)c3ccccc3)N(NC(=O)OC(C)(C)C)C2C1=O (centres undefined)	0.497
CCOC(=O)CCN1C(=O)[C@H]2[C@H]3[C@H](O)[C@H](O)CC(=NNC(=O)OCc4ccc(OC)cc4)[C@@H]3CC[C@H]2C1=O	-0.171
CC(CCC(=O)OC[C@H]1O[C@H](C#Cc2ccccc2)C=C[C@@H]1Oc1ccc(C)cc1)=NO[C@@H](C)c1cn([C@H](CO)Cc2ccccc2)nn1	-0.338
